# Laboratory results as given in paper PMC7862700, “An all-to-all approach to the identification of sequence-specific readers for epigenetic DNA modifications on cytosine”.
# How the values were obtained:
# Test in all cases: DAPPL (digital affinity profiling via proximity ligation, sequencing); 10 mM Tris-HCl pH 7.5, 50 mM NaCl, 1 mM DTT, 4% glycerol, room temperature, 30 min; GST-TFs on glutathione beads, 16-mer random dsDNA library, 0.1% formaldehyde crosslink after washing; high values mean tight binding
# Conditions in all cases: protein: recombinant; tags: N-terminal GST; dsDNA, one strand shown
# FLI1 = biological target: T1, FLI1 (Homo sapiens, UniProt Q01543 1-452)
# T1 sequence: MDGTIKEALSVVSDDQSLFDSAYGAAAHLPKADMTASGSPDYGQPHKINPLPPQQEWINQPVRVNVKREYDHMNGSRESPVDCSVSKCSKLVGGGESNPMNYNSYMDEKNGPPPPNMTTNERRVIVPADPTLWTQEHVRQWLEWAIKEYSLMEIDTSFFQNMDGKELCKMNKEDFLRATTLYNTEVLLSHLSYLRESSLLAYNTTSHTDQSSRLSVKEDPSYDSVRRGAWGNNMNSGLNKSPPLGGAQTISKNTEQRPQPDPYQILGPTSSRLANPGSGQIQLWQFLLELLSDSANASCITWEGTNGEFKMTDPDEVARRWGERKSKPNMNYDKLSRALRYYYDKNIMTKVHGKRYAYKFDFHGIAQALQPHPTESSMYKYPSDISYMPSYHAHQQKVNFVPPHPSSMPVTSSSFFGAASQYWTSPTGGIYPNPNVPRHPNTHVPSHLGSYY
# In short: (§1)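 Human transcription factors were made in yeast as GST fusions, captured on glutathione beads and barcoded with DNA. With a tag-only sample included, the pool was incubated with 200 nmole of a random double-stranded 16-mer DNA library in Tris/NaCl/DTT/glycerol buffer at room temperature for 30 min, then crosslinked with 0.1% formaldehyde after washing, ligated by proximity, amplified and sequenced. For binding signal, each hexamer's read frequency for a factor is divided by its frequency for the tag-only sample.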
# ELK1 = biological target: T2, ELK1 (Homo sapiens, UniProt P19419 1-428)
# T2 sequence: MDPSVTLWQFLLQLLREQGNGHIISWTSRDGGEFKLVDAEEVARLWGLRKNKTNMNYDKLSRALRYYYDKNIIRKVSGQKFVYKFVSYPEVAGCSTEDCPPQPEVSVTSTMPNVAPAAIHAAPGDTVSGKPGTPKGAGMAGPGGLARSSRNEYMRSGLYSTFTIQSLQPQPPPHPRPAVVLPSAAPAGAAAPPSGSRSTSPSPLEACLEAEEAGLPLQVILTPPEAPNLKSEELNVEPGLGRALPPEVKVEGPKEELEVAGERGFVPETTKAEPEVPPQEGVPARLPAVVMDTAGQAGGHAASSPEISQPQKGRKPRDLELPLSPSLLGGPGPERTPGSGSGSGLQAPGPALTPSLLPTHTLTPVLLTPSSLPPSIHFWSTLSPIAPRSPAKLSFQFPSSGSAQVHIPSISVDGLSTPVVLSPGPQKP
# In short: as §1
# GABPA = biological target: T3, GABPA (Homo sapiens, UniProt Q06546 1-454)
# T3 sequence: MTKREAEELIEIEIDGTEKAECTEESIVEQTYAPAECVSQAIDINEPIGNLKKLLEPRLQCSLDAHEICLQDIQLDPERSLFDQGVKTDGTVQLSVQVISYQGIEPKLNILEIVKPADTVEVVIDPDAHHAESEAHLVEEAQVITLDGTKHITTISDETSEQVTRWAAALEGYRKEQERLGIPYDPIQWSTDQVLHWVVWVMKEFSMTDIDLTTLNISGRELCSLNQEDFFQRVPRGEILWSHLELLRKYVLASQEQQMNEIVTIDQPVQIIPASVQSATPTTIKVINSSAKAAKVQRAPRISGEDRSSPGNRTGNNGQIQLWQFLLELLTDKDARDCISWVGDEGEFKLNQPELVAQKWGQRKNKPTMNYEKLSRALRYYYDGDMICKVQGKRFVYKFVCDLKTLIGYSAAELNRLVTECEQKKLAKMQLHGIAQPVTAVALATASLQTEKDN
# In short: as §1
# ERG = biological target: T4, ERG (Homo sapiens, UniProt P11308 1-479)
# T4 sequence: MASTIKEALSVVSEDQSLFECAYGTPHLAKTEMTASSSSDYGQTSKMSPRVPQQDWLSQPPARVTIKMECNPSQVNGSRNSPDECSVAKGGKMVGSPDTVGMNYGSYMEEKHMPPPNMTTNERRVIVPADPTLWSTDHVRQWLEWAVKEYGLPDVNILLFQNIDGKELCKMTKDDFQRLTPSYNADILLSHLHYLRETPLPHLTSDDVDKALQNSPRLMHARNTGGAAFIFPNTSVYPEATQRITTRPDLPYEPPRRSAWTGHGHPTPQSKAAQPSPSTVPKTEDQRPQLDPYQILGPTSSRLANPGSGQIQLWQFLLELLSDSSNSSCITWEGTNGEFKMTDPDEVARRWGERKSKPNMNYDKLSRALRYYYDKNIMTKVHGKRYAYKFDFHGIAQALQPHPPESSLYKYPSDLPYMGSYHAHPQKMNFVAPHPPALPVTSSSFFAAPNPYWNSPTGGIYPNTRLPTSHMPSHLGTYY
# In short: as §1
# ELF1 = ELF1 (Homo sapiens, UniProt P32519 1-619)
# Sequence of ELF1 (P32519 whole entry): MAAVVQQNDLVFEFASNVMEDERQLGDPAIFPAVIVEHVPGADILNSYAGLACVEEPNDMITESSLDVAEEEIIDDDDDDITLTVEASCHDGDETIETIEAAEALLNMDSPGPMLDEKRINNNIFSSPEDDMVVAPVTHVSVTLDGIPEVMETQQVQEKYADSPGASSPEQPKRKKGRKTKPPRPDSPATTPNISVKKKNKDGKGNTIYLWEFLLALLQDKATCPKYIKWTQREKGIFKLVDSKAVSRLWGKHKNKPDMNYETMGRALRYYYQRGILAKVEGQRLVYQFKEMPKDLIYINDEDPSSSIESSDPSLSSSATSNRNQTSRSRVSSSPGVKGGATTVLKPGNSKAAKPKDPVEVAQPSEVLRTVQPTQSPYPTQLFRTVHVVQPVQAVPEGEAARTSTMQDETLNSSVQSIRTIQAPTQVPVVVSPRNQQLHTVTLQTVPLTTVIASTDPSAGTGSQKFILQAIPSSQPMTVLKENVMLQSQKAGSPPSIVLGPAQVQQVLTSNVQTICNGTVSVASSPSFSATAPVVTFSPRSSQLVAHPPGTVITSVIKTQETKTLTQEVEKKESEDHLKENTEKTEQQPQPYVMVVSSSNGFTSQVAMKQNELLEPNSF
# In short: as §1
# EHF = biological target: T5, EHF (Homo sapiens, UniProt Q9NZC4 1-300)
# T5 sequence: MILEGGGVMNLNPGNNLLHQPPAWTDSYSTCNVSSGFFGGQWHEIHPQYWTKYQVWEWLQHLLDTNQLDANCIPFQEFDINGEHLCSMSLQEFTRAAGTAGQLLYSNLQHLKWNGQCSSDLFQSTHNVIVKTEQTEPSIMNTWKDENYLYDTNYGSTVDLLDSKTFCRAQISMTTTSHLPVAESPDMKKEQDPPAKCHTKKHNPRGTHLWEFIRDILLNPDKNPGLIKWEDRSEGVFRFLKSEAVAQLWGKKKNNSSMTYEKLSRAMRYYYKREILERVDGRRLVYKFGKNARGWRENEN
# In short: as §1
# SPI1 = SPI1 (Homo sapiens, UniProt P17947 1-270)
# In short: as §1
# SPIB = SPIB (Homo sapiens, UniProt Q01892 1-262)
# Sequence of SPIB (Q01892 whole entry): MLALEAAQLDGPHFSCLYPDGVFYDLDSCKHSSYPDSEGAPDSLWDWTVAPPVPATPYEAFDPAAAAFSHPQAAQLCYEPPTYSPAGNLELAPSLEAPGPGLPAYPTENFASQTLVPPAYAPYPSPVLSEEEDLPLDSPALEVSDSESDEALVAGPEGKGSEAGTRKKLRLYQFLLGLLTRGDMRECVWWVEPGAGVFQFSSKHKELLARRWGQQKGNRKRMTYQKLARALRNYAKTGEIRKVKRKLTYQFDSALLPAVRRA
# In short: as §1
# ELK3 = biological target: T6, ELK3 (Homo sapiens, UniProt P41970 1-407)
# T6 sequence: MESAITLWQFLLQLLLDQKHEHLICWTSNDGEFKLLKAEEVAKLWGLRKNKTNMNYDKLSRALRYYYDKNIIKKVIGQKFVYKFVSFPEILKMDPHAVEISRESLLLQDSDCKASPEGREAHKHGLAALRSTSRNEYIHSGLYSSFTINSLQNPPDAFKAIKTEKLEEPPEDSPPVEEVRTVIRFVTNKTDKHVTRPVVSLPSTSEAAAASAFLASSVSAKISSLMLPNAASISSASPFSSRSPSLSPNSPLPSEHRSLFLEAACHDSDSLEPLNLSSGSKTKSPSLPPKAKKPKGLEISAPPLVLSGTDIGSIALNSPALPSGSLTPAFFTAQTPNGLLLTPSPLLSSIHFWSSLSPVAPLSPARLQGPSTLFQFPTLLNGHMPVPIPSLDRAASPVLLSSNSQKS
# In short: as §1
sequence,measurement,setting,value
TTTTAC,binding signal,FLI1,"1.45 fold enrichment (6-mer frequency, TF over GST control)"
same,binding signal,ELK1,"1.27 fold enrichment (6-mer frequency, TF over GST control)"
same,binding signal,GABPA,"1.33 fold enrichment (6-mer frequency, TF over GST control)"
same,binding signal,ERG,"1.3 fold enrichment (6-mer frequency, TF over GST control)"
same,binding signal,ELF1,"1.39 fold enrichment (6-mer frequency, TF over GST control)"
same,binding signal,EHF,"1.45 fold enrichment (6-mer frequency, TF over GST control)"
same,binding signal,SPI1,"1.37 fold enrichment (6-mer frequency, TF over GST control)"
same,binding signal,SPIB,"1.4 fold enrichment (6-mer frequency, TF over GST control)"
same,binding signal,ELK3,"1.39 fold enrichment (6-mer frequency, TF over GST control)"
CGGCTC,binding signal,FLI1,"1.27 fold enrichment (6-mer frequency, TF over GST control)"
same,binding signal,ELK1,"1.29 fold enrichment (6-mer frequency, TF over GST control)"
same,binding signal,GABPA,"1.2 fold enrichment (6-mer frequency, TF over GST control)"
same,binding signal,ERG,"1.33 fold enrichment (6-mer frequency, TF over GST control)"
same,binding signal,ELF1,"1.27 fold enrichment (6-mer frequency, TF over GST control)"
same,binding signal,EHF,"1.31 fold enrichment (6-mer frequency, TF over GST control)"
same,binding signal,SPI1,"1.33 fold enrichment (6-mer frequency, TF over GST control)"
same,binding signal,SPIB,"1.33 fold enrichment (6-mer frequency, TF over GST control)"
same,binding signal,ELK3,"1.31 fold enrichment (6-mer frequency, TF over GST control)"
CTGAAA,binding signal,FLI1,"1.16 fold enrichment (6-mer frequency, TF over GST control)"
same,binding signal,ELK1,"1.14 fold enrichment (6-mer frequency, TF over GST control)"
same,binding signal,GABPA,"1.1 fold enrichment (6-mer frequency, TF over GST control)"
same,binding signal,ERG,"1.04 fold enrichment (6-mer frequency, TF over GST control)"
same,binding signal,ELF1,"1.19 fold enrichment (6-mer frequency, TF over GST control)"
same,binding signal,EHF,"1.09 fold enrichment (6-mer frequency, TF over GST control)"
same,binding signal,SPI1,"1.19 fold enrichment (6-mer frequency, TF over GST control)"
same,binding signal,SPIB,"1.24 fold enrichment (6-mer frequency, TF over GST control)"
same,binding signal,ELK3,"1.03 fold enrichment (6-mer frequency, TF over GST control)"
TAAGAA,binding signal,FLI1,"1.09 fold enrichment (6-mer frequency, TF over GST control)"
same,binding signal,ELK1,"1.1 fold enrichment (6-mer frequency, TF over GST control)"
same,binding signal,GABPA,"1.15 fold enrichment (6-mer frequency, TF over GST control)"
same,binding signal,ERG,"1.05 fold enrichment (6-mer frequency, TF over GST control)"
same,binding signal,ELF1,"1.04 fold enrichment (6-mer frequency, TF over GST control)"
same,binding signal,EHF,"1.04 fold enrichment (6-mer frequency, TF over GST control)"
same,binding signal,SPI1,"1.12 fold enrichment (6-mer frequency, TF over GST control)"
same,binding signal,SPIB,"1.04 fold enrichment (6-mer frequency, TF over GST control)"
same,binding signal,ELK3,"1.15 fold enrichment (6-mer frequency, TF over GST control)"
